High-throughput results (PubChem BioAssay)
ELG1 genotox: qHTS screen for small molecules that induce genotoxicity in human embryonic kidney (HEK293T) cells expressing luciferase-tagged ELG1. HEK293T ELG1-luciferase reporter, luminescence, 16 h. Potency, µM (top dose mostly 46 µM), inactives show at the highest dose activity change, positive = activation, actives largely listed as activators. actives 1.3% (n = 330,000); further: % of control where 0% means no effect; nearly all actives have a fitted effect of over 60% in size
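After overnight (16 hr) compound treatment at 37 °C, ELG1-luciferase HEK293T cells were lysed with ONE-Glo; luminescence quantified 30 min later at room temperature.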
Rab9 prom act: qHTS Assay for Rab9 Promoter Activators. AID 485297, 2010. Potency, µM (highest dose often 9.22 µM), for inactives: top-dose activation, negative = inhibition, actives largely listed as activators. Huh7 Rab9 promoter-luciferase reporter, luminescence, 24 h. actives 2.8% (n = 320,000); further: % of control where 0% means no effect; nearly all actives have a fitted effect of over 60% in size
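Quantitative HTS format; Huh7 Rab9-luciferase reporter cells (1500/well) receive compound 2 h post-plating, incubate 24 h at 37 °C, then get luciferase reagent for 10 min before luminescence reading.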
NPC1 promoter act: qHTS Assay for NPC1 Promoter Activators | Huh7 NPC1 promoter luciferase reporter, 24 h | Potency, µM (top dose mostly 9.22 µM), for inactives: at the top dose activation, usual class: activators | actives 2.4% (n = 320,000); further: % of control where 0% means no effect; nearly all actives have a fitted effect of over 60% in size
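Huh7 cells stably carrying NPC1 promoter–luciferase, plated in Opti-MEM with 10% FBS for 2 h, were exposed to compound in DMSO for 24 h at 37 °C; luciferase reagent was added for 10 min and luminescence read.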
SMN2 splice up: qHTS Assay for Enhancers of SMN2 Splice Variant Expression; HEK293 SMN2-luciferase splicing reporter, luminescence, 30-36 h; Potency, µM (doses to about 46.1 µM), inactives show top-dose activity change, positive = activation, most hits filed as activators; actives 2.8% (n = 210,000); AID 1458, 2008; further: % of control where 0% means no effect; nearly all actives have a fitted effect of over 55% in size
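HEK293 cells carry an SMN2 […]–luciferase reporter in which exon 7 inclusion puts luciferase in frame. Cells were plated 10-12 h before compound addition, then incubated 30-36 h at 37C. ONE-Glo luminescence was read; sodium butyrate at 4.5 mM final served as control.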
FLuc modulator: qHTS profiling assay for firefly luciferase inhibitor/activator using purifed enzyme and Km concentrations of substrates (counterscreen for miR-21 project) | AID 588342, 2011 | purified FLuc, Km substrates, luminescence inhibition | Potency, µM (top dose mostly 57.5 µM), without a hit: at the top dose activity change, negative = inhibition, hits mostly inhibitors | actives 6.9% (n = 360,000) | Luciferin 4-monooxygenase (Photinus pyralis), P08659;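 further: plate controls were vehicle for no effect and reference inhibitor for full effect; nearly all actives have a fitted effect of over 55% in size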
Target sequence (P08659 whole entry, looked up): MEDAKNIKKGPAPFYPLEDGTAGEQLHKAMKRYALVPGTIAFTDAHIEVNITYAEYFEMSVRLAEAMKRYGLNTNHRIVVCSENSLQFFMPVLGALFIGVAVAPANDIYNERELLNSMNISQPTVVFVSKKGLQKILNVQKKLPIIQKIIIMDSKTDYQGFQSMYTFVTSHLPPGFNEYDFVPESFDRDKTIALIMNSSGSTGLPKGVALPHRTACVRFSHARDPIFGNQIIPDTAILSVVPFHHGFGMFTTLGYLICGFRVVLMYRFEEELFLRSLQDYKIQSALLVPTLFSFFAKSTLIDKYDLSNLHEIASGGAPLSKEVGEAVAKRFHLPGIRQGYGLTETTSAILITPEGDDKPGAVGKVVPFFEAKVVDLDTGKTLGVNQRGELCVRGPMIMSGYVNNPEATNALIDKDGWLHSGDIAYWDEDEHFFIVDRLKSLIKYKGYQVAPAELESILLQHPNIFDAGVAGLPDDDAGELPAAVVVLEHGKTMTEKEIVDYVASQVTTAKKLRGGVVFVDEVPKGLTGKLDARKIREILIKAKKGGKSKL
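Biochemical qHTS of compounds, final roughly 60 µM downward over six points, against 10 nM purified firefly luciferase using Km concentrations of substrates (10 uM D-luciferin, 10 uM ATP) in Tris acetate pH 7.5 buffer; luminescence output.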
Numbers without * were called inactive; ? = inconclusive; . = not tested or not shown; [ ] = remark or other dose. In the library only some 7.4% were active in any assay of this set; here they are far more common. The call rests on the fitted dose curve; in most records, active means well fitted curve in the direction sought with a large enough effect; inconclusive means small, poorly fitted or top-dose-only effect, or another doubt; inactive means no such curve, though single readings can be large; an effect the other way counts as inactive or inconclusive. Potency means the concentration at half of the fitted maximal effect.

SMILES	ELG1 genotox	Rab9 prom act	NPC1 promoter act	SMN2 splice up	FLuc modulator
CCCN(Cc1ccc(C)cc1)C(=O)c1ccc(CNS(=O)(=O)c2ccc(C(C)=O)cc2)cc1	1%	?	?	.	21µM*
CC(C)(C)NS(=O)(=O)c1cc(C(=O)O)ccc1Cl	0%	-4%	-3%	3%	-8%
CCOC(=O)c1ccc(N/C=C/C(=O)c2ccco2)cc1	0.73µM*	1.3µM*	1.6µM*	14µM*	1.3µM*
C/C(Cc1ccccc1)=N\NC(=O)c1ccc(F)cc1	4%	0%	4%	-36%[1.84 µM]	-9%
O=C(O)c1cc(-c2ccc(-c3c(-c4ccc5c(c4)OCO5)noc3-c3ccsc3)cc2)nc2ccccc12	3%	21%	?	.	19µM*
CCN1CCN(c2ncnc3c2cnn3-c2ccc(Cl)cc2)CC1	?	1.8µM*	1.6µM*	.	6µM*
COc1ccc2oc(C(=O)OC(C)C(=O)Nc3ccc(N4CCOCC4)cc3)c(C)c2c1 (centres undefined)	6%	-3%	-5%	.	-12%
COC(=O)N/N=C/c1ccc(-c2cccc(Cl)c2)o1	-1%	13%	7%	7%	?
CCOC(=O)c1cccc(NC(=O)C2CCN(S(=O)(=O)c3ccc4c(c3)oc(=O)n4C)CC2)c1	.	.	.	-30%	1%
COC(=O)Cc1c(C)c2ccc(OC(C)C)cc2oc1=O	18%	3.2µM*	?	.	15µM*
O=C1OC(c2ccc3c(c2)OCO3)=N/C1=C\c1ccc(C(=O)O)cc1	0%	-3%	0%	.	0.13µM*
c1ccc(N/N=C(\Cc2nc3ccccc3[nH]2)c2ccccc2)cc1	?	25%	?	13µM*	7.6µM*
O=C(Nc1cccc(F)c1)NC1CC2CCCC(C1)N2C1CC1 (centres undefined)	2%	3%	-1%	15%	2%
Cc1occc1C(=O)NCCCCNC(=O)c1ccoc1C	-2%	3%	0%	-4%	-1%
CCCCOc1ccc(C(=O)Nc2ccc3c(c2)OCO3)cc1	?	?	22%	?	?
COc1ccc(-c2cc(OC(=O)c3cccc(Cl)c3)c3c(C)oc(C)c3c(=O)c2)cc1	.	.	.	-12%	?
O=C(O)CCn1c(=O)sc2ccccc21	-3%	2%	0%	0%	-7%
COc1ccc(-c2coc3cc(OC)cc(OC)c3c2=O)cc1	?	?	?	7%	15µM*
Cn1c(C(=O)NCC2CCCO2)cc2c(=O)[nH]c3ccccc3c21 (centres undefined)	1%	3%	-7%	6%	9%
COc1ccccc1Nc1nc2ccccc2n1C	?	2.8µM*	?	11µM*	15µM*
COc1ccc(-c2noc(N(c3ccc(F)c(Cl)c3)c3nc(-c4ccc(OC)c(OC)c4)no3)n2)cc1OC	.	.	.	3%	-7%
CCN(CC)S(=O)(=O)c1ccc(OC(C)C)c(NC(=O)C2=COCCO2)c1	-4%	-4%	-3%	.	-1%
CCc1ccc(C(=O)Cn2ncc(Cl)c(Cl)c2=O)cc1	12%	-8%	-14%	.	7.6µM*
CCc1ccc2oc(-c3cc(NC(=O)c4cc(OC)c(OC)c(OC)c4)ccc3O)nc2c1	.	.	.	-7%	3.8µM*
CCC(=O)Nc1cc(NC(=O)CSc2ncc(-c3ccc(F)cc3)n2Cc2ccco2)ccc1C	18µM*	?	2.8µM*	16%	12µM*
SMILES	ELG1 genotox	Rab9 prom act	NPC1 promoter act	SMN2 splice up	FLuc modulator
CCOc1cc(N2CCOCC2)c(OCC)cc1NC(=O)COC(=O)c1ccccc1OC(F)F	-1%	-7%	-5%	.	2%
O=C1/C(=C\c2ccccc2)CCc2c1[nH]c1ccccc21	1.5µM*	?	?	11µM*	2.7µM*
CC(=O)c1cccc(NC(=O)Cc2cccs2)c1	3%	30%	24%	-6%	?
COC(=O)c1ccc(OC(=O)c2ccco2)cc1	2%	-2%	10%	1%	?
COc1ccc(O)c(-c2cc(-c3cccs3)[nH]n2)c1	7%	?	12%	?	21µM*
CC(C)OCCCNC(=O)C1CCN(S(=O)(=O)N2CCCC2)CC1	-1%	-6%	1%	-10%	-3%
C[n+]1c(/C=C/c2ccc3c(c2)OCO3)ccc2ccccc21	?	15%	8%	-95%	11µM*
O=C(c1ccc(Cl)cc1Cl)N1CCc2ccccc21	-4%	-2%	3%	.	5%
Cc1ccc(C(=O)N/C(N)=N/c2nc3ccccc3o2)cc1	?	?	?	-27%	-15%
Nc1ccc2nc(SCc3ccc([N+](=O)[O-])cc3)sc2c1	0%	3%	-7%	-25%	21µM*
O=C1/C(=C/c2ccccc2)CCCc2ccccc21	?	3%	0%	-10%	11µM*
COc1ccc(C2=NOC(Cn3nc(-c4ccccc4C)cc3C(=O)O)C2)cc1 (centres undefined)	8%	-3%	2%	.	?
Cc1[nH]c2ccccc2c1C(=O)/C=C/c1ccccc1Cl	?	3.2µM*	3.2µM*	11µM*	8.5µM*
O=C(Nc1cccc(-c2nc3ncccc3o2)c1)c1sc2ccccc2c1Cl	-1%	?	?	-5%	1.3µM*
CCN(C(=O)CSc1nc(-c2ccccc2)no1)c1ccccc1	.	.	.	.	0%
COc1ccc(-c2cc(C(=O)OCc3ccccn3)c3ccccc3n2)cc1	-3%	16%	11%	.	6.7µM*
Cc1nc2ccc(S(=O)(=O)N(CC(=O)Nc3cccc(Cl)c3)Cc3ccccc3)cc2s1	.	.	.	.	-10%
CC(=O)c1ccc(NC(=O)CCc2c(C)nn(-c3ccc(N4CCOCC4)nn3)c2C)cc1	1%[9.26 µM]	?	?	.	17µM*
CCCCC1CCC(c2nc(-c3ccccn3)no2)CC1 (centres undefined)	?	?	?	11µM*	2.7µM*
Cc1nnsc1C(=O)N1CCCC(N2CCN(c3ccc(F)cc3)CC2)C1 (centres undefined)	-5%	1%	0%	.	-1%
C/C(=N/NC(=O)c1cc(-c2ccc(Br)s2)[nH]n1)c1ccco1	4%	-8%	1%	-10%	24µM*
NC(=O)c1cccnc1Nc1ccccc1F	?	15%	17%	21%	-14%
Cc1cc2nc(-c3cccnc3SCC(=O)NCc3ccco3)[nH]c2cc1C	?	3.2µM*	4µM*	13µM*	0.95µM*
